Source: PubChem BioAssay (Broad Institute)
NOMO-1 viab: NOMO-1 AML cell viability reduction, primary screen, STK33 inhibitor project, CellTiter-Glo luminescence; NOMO-1 AML viability, 72 h; inhibition, % (test concentration not listed); 7.5% of 37,000 active; in the data active = inhibition above about 80%; inconclusive = no clear call, values can overlap the other calls
STK33 inh: STK33 kinase inhibitors, primary screen, biochemical, luminescence, ADP-Glo, MBP substrate; Serine/threonine-protein kinase 33 (Homo sapiens), Q9BYT3; 0.44% of 27,000 active; inhibition, % at 12.5 µM; in the data active = inhibition above about 20%; inconclusive = no clear call, values can overlap the other calls
Target sequence (Q9BYT3 whole entry, looked up): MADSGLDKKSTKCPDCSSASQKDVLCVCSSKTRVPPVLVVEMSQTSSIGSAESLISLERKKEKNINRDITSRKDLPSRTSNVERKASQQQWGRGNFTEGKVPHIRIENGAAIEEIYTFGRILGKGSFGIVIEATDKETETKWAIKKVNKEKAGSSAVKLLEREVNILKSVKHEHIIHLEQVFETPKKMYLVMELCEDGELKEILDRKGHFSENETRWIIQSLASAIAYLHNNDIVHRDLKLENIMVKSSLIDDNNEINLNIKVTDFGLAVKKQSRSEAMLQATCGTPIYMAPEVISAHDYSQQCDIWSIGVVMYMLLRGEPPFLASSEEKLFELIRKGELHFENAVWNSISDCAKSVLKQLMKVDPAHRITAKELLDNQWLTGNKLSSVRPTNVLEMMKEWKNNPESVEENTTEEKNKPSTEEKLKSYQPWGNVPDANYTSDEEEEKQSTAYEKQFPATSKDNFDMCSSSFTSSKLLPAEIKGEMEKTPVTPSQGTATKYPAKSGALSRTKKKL
PD-1 reversal: activators reversing PD-1 mediated T-cell inhibition, primary screen, luminescence, primary human CD4 T cells, PD-L1 beads. CellTiter-Glo 96 h. activation, % (no concentration beside the values). 29,000 tested, under 10 active. AID 2316, 2010; call rule not given here
Of the large screens only hits and unclear results are named; the others gave an inactive call; ! = not active in a repeat. Many of the other results were omitted from the sample, so hits are more common in it than they were.

Cc1ccc(-c2nn(CC(=O)Nc3ccc(C)cc3C)c(=O)c3ccccc23)cc1	NOMO-1 viab 111
CC(C(=O)O)N(c1ccc(Cl)cc1)S(C)(=O)=O (stereo unspecified)	none (no result: PD-1 reversal)
C[C@H](CO)N1C[C@H](C)[C@H](CN(C)Cc2ccc3c(c2)OCO3)Oc2ccc(NC(=O)Nc3ccc(F)cc3)cc2C1=O	NOMO-1 viab 88.9
N#CC(=S)Nc1ccc(F)cc1	none (no result: STK33 inh)
CC(C)/C(=N/O)c1ccccc1	none (no result: STK33 inh)
Cc1ccc(S(=O)(=O)c2ccc(Cl)cc2)cc1S(=O)(=O)N1CCCC1	none (no result: STK33 inh)
Cc1nn(-c2ccccc2)c(N)c1C(N)=S	none
C=C1C(=O)O[C@H]2[C@H]1[C@@H](OC(=O)/C(C)=C/C)C(OC(C)=O)/C(C(=O)OC)=C\CC[C@@]1(C)O[C@H]21 (stereo partly specified)	NOMO-1 viab 119.0
Oc1cc(C2CCCCC2)cc(C2CCCCC2)c1	NOMO-1 viab 137.2 (no result: STK33 inh)
COc1cc(NC(=O)COc2c(Cl)c(C)c(Cl)c(C)c2Cl)c(OC)cc1Cl	none (no result: PD-1 reversal)
COc1ccc(NC(=O)Nc2ccc3c(c2)CC(=O)N([C@@H](C)CO)C[C@H](C)[C@H](CN(C)S(=O)(=O)c2ccc(F)cc2)O3)cc1	NOMO-1 viab 110 (no result: PD-1 reversal)
Cc1cccc(NC(c2ccccc2[N+](=O)[O-])c2ccc3ccc(C)nc3c2O)n1 (stereo unspecified)	NOMO-1 viab 121
CC1(C)CC(=O)C2=C(C1)N(CCCN1CCOCC1)C(=O)C2(NC(=O)c1ccccc1)C(F)(F)F (stereo unspecified)	none
C[C@@H]1CN([C@@H](C)CO)C(=O)c2cc(NC(=O)Nc3ccc(F)cc3)ccc2O[C@@H]1CN(C)Cc1ccc(Oc2ccccc2)cc1	NOMO-1 viab 117
C[C@@H]1CN([C@H](C)CO)C(=O)Cc2cc(NC(=O)Nc3ccc(C(F)(F)F)cc3)ccc2O[C@H]1CN(C)CC1CCCCC1	NOMO-1 viab 116
C[C@@H]1O[C@@H](O[C@H]2[C@H](O[C@H]3CC[C@@]4(C)C(CC[C@]5(C)C4CC=C4C6CC(C)(C)CC[C@]6(C(=O)O[C@@H]6O[C@H](CO[C@@H]7O[C@H](CO)[C@@H](O[C@@H]8O[C@@H](C)[C@H](O)[C@@H](O)[C@H]8O)[C@H](O)[C@H]7O)[C@@H](O)[C@H](O)[C@H]6O)CC[C@]45C)C3(C)C)OC[C@H](O)[C@@H]2O)[C@H](O)[C@H](O)[C@H]1O (stereo partly specified)	none (no result: NOMO-1 viab, PD-1 reversal)
COC(=O)c1c(NC(=S)N2CCN(Cc3c(C)nn(C)c3C)CC2)sc2c1CCC(C)C2 (stereo unspecified)	none (no result: PD-1 reversal)
COc1ccc(-n2c(SCC(=O)Nc3ccc(F)cc3F)nnc2-c2ccco2)cc1	none
Cc1cc(N(CC(=O)Nc2ccc(F)c(Cl)c2)S(C)(=O)=O)ccc1Br	NOMO-1 viab 93
CC(C)=C1C[C@@]2(CO)C(=CC1=O)CC[C@@H](O)[C@@H]2C	none
C=CC1(C)OCO/C1=C\C[N+](C)(C)C (stereo unspecified)	none (no result: STK33 inh)
Cc1c(CNC(=S)Nc2cccc([N+](=O)[O-])c2)cnn1C	none
O=C(CC1(O)C(=O)N(Cc2ccccc2)c2ccc(Cl)cc21)c1ccncc1 (stereo unspecified)	NOMO-1 viab 117
C[C@@H]1CN([C@H](C)CO)C(=O)c2cccc(NC(=O)NC3CCCCC3)c2O[C@@H]1CN(C)C(=O)Nc1ccc(C(F)(F)F)cc1	none (no result: STK33 inh, PD-1 reversal)
CCc1ccc(OCCSc2nc(C)cc(=O)[nH]2)cc1	none
CCOC(=O)C(C)Oc1cc(O)c2c(=O)cc(-c3ccccc3)oc2c1 (stereo unspecified)	none
C[C@@H]1CN([C@@H](C)CO)C(=O)Cc2cc(NC(=O)CCN3CCOCC3)ccc2O[C@@H]1CN(C)Cc1ccc(C(=O)Nc2ccccc2N)cc1	none (no result: STK33 inh)
COc1ccc(S(=O)(=O)N(C)C[C@H]2Oc3c(NC(=O)Nc4ccc(C(F)(F)F)cc4)cccc3C(=O)N([C@@H](C)CO)C[C@@H]2C)cc1	NOMO-1 viab 112 (no result: STK33 inh)
COC(=O)c1ccc(CSc2nnc(-c3cccc(Br)c3)o2)o1	none (no result: NOMO-1 viab, PD-1 reversal)
C[C@H](CO)N1C[C@H](C)[C@@H](CN(C)Cc2ccc(Oc3ccccc3)cc2)Oc2ccc(NC(=O)Nc3ccc(C(F)(F)F)cc3)cc2C1=O	NOMO-1 viab 127.9 (no result: STK33 inh, PD-1 reversal)
C[C@@H]1CN([C@@H](C)CO)C(=O)c2cc(NC(=O)Nc3ccc4c(c3)OCO4)ccc2O[C@@H]1CN(C)S(=O)(=O)c1ccc(F)cc1	none (no result: STK33 inh)
CN1CCc2cc3c(cc2C2OC(O)c4c(ccc5c4OCO5)C21)OCO3 (stereo unspecified)	none
CC(C)NC(=O)Nc1ccc2c(c1)C(=O)N([C@H](C)CO)C[C@H](C)[C@H](CN(C)Cc1ccc3c(c1)OCO3)O2	NOMO-1 viab 93.3 (no result: STK33 inh, PD-1 reversal)
Cc1ccc(S(=O)(=O)Nc2cccc3c2O[C@H](CN(C)Cc2ccc(Oc4ccccc4)cc2)[C@@H](C)CN([C@H](C)CO)C3=O)cc1	NOMO-1 viab 99 (no result: STK33 inh)
O=C(CC1OCCN(Cc2ccccc2)C1=O)Nc1cccc(Cl)c1 (stereo unspecified)	none
C[C@@H]1CN([C@@H](C)CO)C(=O)c2cccc(NC(=O)Nc3ccc4c(c3)OCO4)c2O[C@@H]1CN(C)Cc1ccc(C(F)(F)F)cc1	NOMO-1 viab 82 (no result: STK33 inh)
C[C@@H]1CN([C@H](C)CO)C(=O)Cc2cc(NS(=O)(=O)c3ccc(F)cc3)ccc2O[C@@H]1CN(C)CC1CCCCC1	none
OCCN1CCN(CCCN2c3ccccc3Sc3ccc(C(F)(F)F)cc32)CC1	NOMO-1 viab 118.5! (no result: PD-1 reversal)
O=C(Nc1sc2c(c1C(=O)NCC1CCCO1)CCCC2)c1ccc(Cl)cc1Cl (stereo unspecified)	none
CN(C)CCNc1nc(-c2noc(NCCN(C)C)n2)no1	none (no result: STK33 inh)
C=C(C)C(=O)Nc1ccc(O)c(-c2nc3ccccc3[nH]2)c1	none (no result: STK33 inh)
COc1ccc(CN(C)C[C@@H]2Oc3ccc(NS(=O)(=O)c4ccc(C)cc4)cc3CC(=O)N([C@H](C)CO)C[C@@H]2C)cc1	none (no result: STK33 inh, PD-1 reversal)
O=C(OC[C@@]1(O)[C@H]2[C@H](O[C@@H]3O[C@H](CO)[C@@H](O)[C@H](O)[C@H]3O)OC=C[C@H]2[C@H](O)[C@H]1Cl)c1ccccc1	none
Cc1occc1-c1nnc(SCC(=O)Nc2ccccc2[N+](=O)[O-])n1-c1ccccc1	none
O=C(COc1ccccc1[N+](=O)[O-])Nc1ccc2nn(-c3ccc(F)cc3)nc2c1	none
Cc1occc1C(=O)Nc1sc2c(c1C(=O)NCc1cccnc1)CCCC2	none
COc1cccc(NC(=O)CSc2nnc(-c3ccccc3)n2-c2ccc(Cl)cc2)c1	none
C[C@H](CO)N1C[C@H](C)[C@@H](CN(C)CC2CCCCC2)Oc2c(NC(=O)Nc3ccccc3)cccc2C1=O	NOMO-1 viab inconclusive (no result: STK33 inh)
C=CCn1c(C)c2cc(Cl)c(Cl)cc2[n+]1C	none (no result: STK33 inh)
CCCN(C#N)c1nc(NC(C)C)nc(NC(C)C)n1	none (no result: STK33 inh)
